# NS1 inh = influenza NS1 inhibition. Potency, µM (top dose mostly 46.1 µM). 0.4% of 270,000 active; calls by dose curve; note: actives are rising curves; nearly all actives have a fitted effect of over 50% in size
#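 Read-out: OD600 growth recovery of NS1-expressing budding yeast. Cells grown overnight at 30C in -URA glucose medium, washed, resuspended and diluted 1:100 in 2% galactose assay medium, pH 6.0. Same strain lacking NS1 served as positive control.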
# SARS PLpro yeast = SARS-CoV PLP inhibition in yeast; S. cerevisiae expressing SARS-CoV PLpro, growth rescue; Potency, µM (doses to about 32.9 µM), hits mostly activators; 0.19% of 330,000 active; AID 485353; calls by dose curve; note: nearly all actives have a fitted effect of over 55% in size
# Pf growth 96h = P. falciparum growth inhibition at 96 hour, primary screen for plastid delayed-death inhibitors | Potency, µM (top dose mostly 28.7 µM), most hits filed as inhibitors | P. falciparum luciferase reporter growth, 96 h | 6.9% of 320,000 active
#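 Plates of compound plus infected erythrocytes (2% hematocrit, 0.05% parasitemia final) incubate 96 hours, 37 C, 5% CO2. Detection reagent added; reduced luminescence from the parasites' luciferase reporter flags inhibition.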
# Pf growth 48h = P. falciparum growth inhibition at 48 hours (one generation) | P. falciparum luciferase growth in erythrocytes, 48 h | Potency, µM (top dose mostly 28.7 µM), usual class: inhibitors | 5.9% of 310,000 active | AID 504832
#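 In quantitative HTS format, infected erythrocytes bearing luciferase-reporter parasites were treated for a single generation at 37 C. Luminescence after adding detection reagent served as the growth measure.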
# RE007 growth inh = less growth of the S. pombe RE007 Vpr strain. 0.21% of 360,000 active. AID 651644. Potency, µM (doses to about 92.2 µM), usual class: inhibitors. S. pombe RE007 Vpr strain, BacTiter-Glo ATP luminescence, 24 h; active = well fitted falling curve with a large enough effect; inconclusive = small, poorly fitted or top-dose-only effect; inactive = no such curve, though single readings can be large or run the other way; note: nearly all actives have a fitted effect of over 50% in size
#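 Fission yeast RE007 carrying one integrated HIV-1 vpr copy, seeded at OD 0.01 in PMG+AL medium with 23 nL pinned compound. Grown 24 h at 30 degrees; viability read by BacTiter-Glo luminescence after 5 min.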
# Hits are given with their value; . = inactive; ? = inconclusive; / = no result shown; ! = a repeat was not active; [ ] = another dose, or the depositor's remark. Shown are actives, neighbours in structure and some others; about 9.5% of the full set was active somewhere. Unless noted, calls come from the whole dose curve; as a rule, active = well fitted inhibition curve with a large enough effect; inconclusive = small, poorly fitted or top-dose-only effect, or another doubt; inactive = no such curve, though single readings can be large or run the other way.
SMILES,NS1 inh,SARS PLpro yeast,Pf growth 96h,Pf growth 48h,RE007 growth inh
CCOc1ccc(N2C(=O)CC(N3CCC(NC(=O)Nc4ccccc4)CC3)C2=O)cc1 (configuration not stated),.,.,?,?,22µM
COc1ccc(C(=O)c2[nH]c(N)c(C(=O)NCCc3c[nH]c4ccccc34)c2-c2ccc(Br)cc2)cc1,/,/,/,/,.
Cn1c(=O)c2[nH]c(CCC(=O)O)nc2n(C)c1=O,.,/,/,/,/
CCOc1ncccc1C(=O)Nc1cc(S(=O)(=O)N2CCCCC2)ccc1Cl,/,.,0.83µM,?,.
Cc1ccccc1OCC(=O)Nc1ccc2[nH]ncc2c1,.,.,11.7µM,.,.
CN(C)c1cc[n+](CC(=O)Nc2ccc(Cl)cc2)cc1,.,.,?,0.0828µM,.
COc1ccc(C2=NOC(C(=O)Nc3cc(Br)ccc3O)C2)cc1OC (configuration not stated),.,.,.,15µM,.
CCCOc1ccc(N2C(=O)CC(N(CCc3ccc(OC)c(OC)c3)C(=O)c3ccccc3)C2=O)cc1 (configuration not stated),.,.,.,.,.
COc1ccc(-n2nnnc2SC(C)C(N)=O)cc1 (configuration not stated),.,.,12µM,.,.
Cc1ccc(C(=O)Nc2ccccc2N2CCN(C(=O)C(C)C)CC2)cc1,.,.,/,9.3µM,.
C[C@H]1CN([C@@H](C)CO)C(=O)CCCn2nncc2CO[C@H]1CN(C)C(=O)Nc1cccc(Oc2ccccn2)c1,/,/,/,/,.
COc1ccc(C(=O)Nc2ccc3[nH]ncc3c2)cc1,.,.,.,.,.
Cc1cccn2c(=O)c3cc(C(=O)NCC4CCCO4)c(=N)n(C4CCCC4)c3nc12 (configuration not stated),.,.,.,?,.
CC(=O)Nc1sc2c(c1C#N)CCC(C)C2 (configuration not stated),.,.,.,.,.
CC(=O)Nc1sc(N/N=C/c2ccc(N(C)C)cc2)nc1-c1ccc(C)cc1,.,.,4.65µM,2.08µM,.
O=C1NC(=O)C2C3OC(C(Br)C3Br)C12 (configuration not stated),/,/,/,/,.
CCCCCCCCCCCCCCCCC(C(=O)O)C(O)(CC(=O)O)C(=O)O (configuration not stated),/,/,.,.,/
O=C(CCS(=O)(=O)c1ccccc1)Nc1ccc(Cl)cn1,.,.,.,.,.
Cc1c(NS(=O)(=O)c2ccc(NCCN3CCOCC3)c([N+](=O)[O-])c2)c(=O)n(-c2ccccc2)n1C,.,.,.,.,.
CCCCNC(=O)COC(=O)c1ccccc1F,.,.,.,.,.
Cc1ccc(C)c(S(=O)(=O)N=Nc2c(O)[nH]c3ccccc23)c1,/,.,.[5.75 µM],.,.
O=C(Nc1cccc(S(=O)(=O)N2CCCC2)c1)c1ccc2c(=O)n3c(nc2c1)CCCCC3,.,.,5.22µM,?,.
Cc1ccc(-c2nnc(SCc3nc(N)nc(Nc4ccccc4C)n3)n2N)cc1,.,.,/,.,.
COCCn1c(C)cc(C2=NNC(=Nc3ccccc3)SC2)c1C,.,.,.,?,.
CC(=O)c1c(C)[nH]c(C(=O)Nc2nc(-c3ccc(-c4ccccc4)cc3)cs2)c1C,.,.,7.38µM,8.28µM,/
SMILES,NS1 inh,SARS PLpro yeast,Pf growth 96h,Pf growth 48h,RE007 growth inh
CCN1C=C(C(=O)OC)C(c2cccc(C)c2)C(C(=O)OC)=C1,.,.,12µM,/,.
CC1(C)C(c2cccs2)=NC(c2ccccc2)N1O (configuration not stated),.,.,9.3µM,.,.
COC(CNS(=O)(=O)c1ccc(Cl)cc1)c1ccccc1 (configuration not stated),.,.,13µM,.,.
Cc1cccc2cc(CN(CC(C)C)S(=O)(=O)c3ccccc3)c(=O)[nH]c12,.,.,13µM,?,.
CCCCN(CC)CCCNC(=S)Nc1ccc2nc(N3CCN(CC)CC3)cc(C)c2c1,.,.,.,2.9µM,.
COc1cc(/C=N/Nc2nc3ccccc3[nH]2)ccc1O,.,.,?,0.83µM,.
COc1ccc(C2OCC(C)(C)CO2)cc1OC,/,/,/,/,.
CC(=O)n1cc([C@@H]2C=C(C(=O)Nc3ccccc3)O[C@H](OCc3ccc(CO)cc3)C2)c2ccccc21,?,.,5.86µM,?,.
O=C(CSc1nnc(-c2ccc(O)cc2)o1)NNC(=O)c1ccncc1,.,.,.,.,.
COc1cc(NC(=O)c2cccnc2Sc2ccc(C)c(C)c2)cc(OC)c1OC,.,.,10.4µM,?,.
CCOc1ccccc1Nc1nc(-c2sc(C)nc2C)cs1,.,.,.,?,.
COc1ccc(N2C(=O)CC(Sc3nc4c(cc3C#N)CCC4)C2=O)cc1 (configuration not stated),.,.,.,.,.
COc1ccc(COc2cc(-c3cccc(OC)c3)nc3ccc(NC(=O)c4cccnc4)cc23)cc1,?,.,2.3µM,2.9µM,.
CCOC(=O)c1nn(-c2ccccc2)c(=O)c(C#N)c1C,.,.,15µM,/,.
CCCN=C1N(C)C[C@@H]2[C@@H]3C(=O)N(C)C(=O)[C@@H]3[C@](C)(C(=O)OC)N12,/,.,/,/,.
O=C(Nc1ccccc1)C1=C[C@H](c2ccc(Br)cc2)C[C@H](OCc2ccc(CO)cc2)O1,.,.,?,.,.
CC1CCC(C(C)C)C(OC(=O)Cn2c(-c3ccc(F)cc3)[n+](C)c3ccccc32)C1 (configuration not stated),.,.,?,0.83µM,.
COc1ccc(N2CCN(c3nc(NC(C)(C)C)nc(N4CCCCC4)n3)CC2)cc1,.,.,/,1.85µM,.
Cc1nc(-c2ccc(C(=O)N3CCCC3)cc2)cs1,/,.,.,.,.
CCOC(=O)Cc1cc(-c2ccc(OC)cc2)nc2ccc3ccccc3c12,.,.,.,.,.
O=C(c1nc2ccccn2c1CNCCCn1cccn1)N1CCCC1,.,.,13µM,.,.
Cc1cccn2c(CNCCc3ccccn3)c(C(=O)N3CCOCC3)nc12,.,.,13.1µM,?,.
Cn1ccnc1SCc1cc(=O)[nH]c2ccccc12,.,.,.,.,.
CSc1nnc(-c2ccncc2)n1/N=C/c1cn(-c2ccccc2)nc1-c1ccc(Cl)cc1,.,.,.,9.28µM,.
